Laboratory results taken from PubChem BioAssay AID1347420 (Sanford-Burnham Center for Chemical Genomics, 2020).
Hit rate of the full screen: of about 1,300 compounds, about 980 (75%) were called active. Not shown: some 4% with an inconclusive outcome. The list shows a part of the results.

These molecules were tested against Sulfhydryl oxidase 1 (Homo sapiens) (UniProt O00391) (assay: QSOX1 enzyme inhibitors, primary screen, biochemical, HyperBlu H2O2 luminescence, HTS (AID 1347420; further: values above 100% were filed as inconclusive)). Conditions: recombinant QSOX1, HyperBlu H2O2 luminescence, at 12.5 µM, stronger effect = higher value; active = any value above zero unless noted.
Sulfhydryl oxidase 1 (Homo sapiens), sequence (O00391 whole entry, looked up): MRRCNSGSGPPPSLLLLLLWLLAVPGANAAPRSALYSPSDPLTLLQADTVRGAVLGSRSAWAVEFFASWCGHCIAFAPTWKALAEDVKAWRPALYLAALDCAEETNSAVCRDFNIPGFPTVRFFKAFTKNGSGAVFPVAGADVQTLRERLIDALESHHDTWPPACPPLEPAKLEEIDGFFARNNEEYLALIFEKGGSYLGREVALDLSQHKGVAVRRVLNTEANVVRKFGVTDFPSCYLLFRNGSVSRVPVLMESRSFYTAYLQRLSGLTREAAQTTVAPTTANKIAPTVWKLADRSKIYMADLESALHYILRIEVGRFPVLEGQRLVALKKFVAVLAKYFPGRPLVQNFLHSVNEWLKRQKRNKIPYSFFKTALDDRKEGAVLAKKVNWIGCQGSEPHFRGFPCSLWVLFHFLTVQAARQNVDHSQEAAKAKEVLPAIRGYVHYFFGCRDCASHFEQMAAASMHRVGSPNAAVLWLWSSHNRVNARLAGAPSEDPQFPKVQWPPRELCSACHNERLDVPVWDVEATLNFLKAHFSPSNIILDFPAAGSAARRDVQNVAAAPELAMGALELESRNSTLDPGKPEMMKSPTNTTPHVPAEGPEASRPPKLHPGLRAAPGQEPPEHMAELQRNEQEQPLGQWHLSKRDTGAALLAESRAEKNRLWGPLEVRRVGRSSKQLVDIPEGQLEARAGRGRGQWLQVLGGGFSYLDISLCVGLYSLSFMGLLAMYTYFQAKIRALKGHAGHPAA

Q: With C[C@H](N)Cc1cccc(C(F)(F)F)c1 as the molecule, how does the inhibition read?
A: 4.9% [setting not given] (active)

Q: With NC(C(=O)O)c1cc(=O)[nH]o1 (centres undefined) as the molecule, how does the inhibition read?
A: 4.7% (active)

Q: For O=[N+]([O-])c1ccc2nc(N3CCNCC3)ccc2c1, which inhibition is on record?
A: 15.5% (active)

Q: CCN1C[C@@]2(COC)C3[C@@H](OC)C4[C@@H]1C3([C@@H]1C[C@@]3(O)[C@H](OC(=O)c5ccccc5)[C@@H]1[C@]4(OC(C)=O)[C@@H](O)[C@@H]3OC)[C@H](OC)C[C@H]2O was tested. Which inhibition did it give?
A: 4.1% (active)

Q: How did the inhibition turn out when CC(C)=CCOc1c2occc2cc2ccc(=O)oc12 was run?
A: 31.6% [setting not given] (active)

Q: For NC(=NCCC[C@H](N)C(=O)O)N[N+](=O)[O-], which inhibition is on record?
A: 7.4% (active)

Q: How did the inhibition turn out when CC(=O)NBr was run?
A: 9.5% (active)

Q: With Cc1c2ccncc2c(C)c2c1[nH]c1ccccc12 as the molecule, how does the inhibition read?
A: 78.9% [setting not given] (active)

Q: How did the inhibition turn out when C=CCN1CC[C@]23CCCCC2[C@H]1Cc1ccc(O)cc13 (some centres undefined) was run?
A: 6% [setting not given] (active)

Q: How did the inhibition turn out when C[C@]12CCC3C(CC[C@H]4C[C@H](O)CC[C@]34C)C1CC[C@@H]2C(=O)CO (some centres undefined) was run?
A: 5.6% (active)

Q: CNCC(O)c1ccc(O)cc1 (centres undefined) was tested. Which inhibition did it give?
A: 11.4% [setting not given] (active)

Q: CCn1cnc2c(Nc3cccc(Cl)c3)nc(N[C@@H]3CCCC[C@@H]3N)nc21 was tested. Which inhibition did it give?
A: 10.8% (active)

Q: With CCCN(CCC)CCc1c[nH]c2ccc(C(N)=O)cc12 as the molecule, how does the inhibition read?
A: -6.2% [setting not given] (inactive)

Q: CC[C@@H](CO)NC(=O)[C@@H]1C=C2c3cccc4c3c(cn4C)C[C@H]2N(C)C1 was tested. Which inhibition did it give?
A: 9.7% [setting not given] (active)

Q: With O=C(O)c1nn(Cc2ccc(Cl)cc2Cl)c2ccccc12 as the molecule, how does the inhibition read?
A: -13% [setting not given] (inactive)

Q: How did the inhibition turn out when CCCN(CCC)CCc1ccc(O)c(O)c1 was run?
A: 56.8% (active)

Q: How did the inhibition turn out when NCC1(CC(=O)O)CCCCC1 was run?
A: 4.2% [setting not given] (active)

Q: CC(=O)[C@H]1CC[C@H]2[C@@H]3CC[C@H]4C[C@](C)(O)CC[C@]4(C)[C@H]3CC[C@]12C was tested. Which inhibition did it give?
A: 11.6% [setting not given] (active)

Q: Which inhibition does the source give for CC[C@@H](C(N)=O)N1CCCC1=O here?
A: 12.2% [setting not given] (active)

Q: With Oc1ccc2c3c1O[C@H]1c4[nH]c5ccccc5c4C[C@@]4(O)C(C2)N(CC2CC2)CCC314 (some centres undefined) as the molecule, how does the inhibition read?
A: 63.8% [setting not given] (active)

Q: Which inhibition does the source give for Cc1cccc(C)c1NC1=NCCCS1 here?
A: 12.9% [setting not given] (active)

Q: For CCCN(CCC)C1CCc2ccc(O)cc2C1 (centres undefined), which inhibition is on record?
A: 28.1% (active)

Q: How did the inhibition turn out when CN(N=O)c1cc(O)ccc1O was run?
A: 56% (active)

Q: For CC(O)(CS(=O)(=O)c1ccc(F)cc1)C(=O)Nc1ccc(C#N)c(C(F)(F)F)c1 (centres undefined), which inhibition is on record?
A: 13.7% [setting not given] (active)

Q: Which inhibition does the source give for COc1ccc2c(c1)[C@@]13CCCC[C@H]1[C@@H](C2)NCC3 here?
A: -2.6% [setting not given] (inactive)

Q: For S=C(NC1CCCCC1)N1CCC(c2cnc[nH]2)CC1, which inhibition is on record?
A: 4.8% (active)

Q: For c1ccc(C2CC2)c(OCC2=NCCN2)c1, which inhibition is on record?
A: 21.8% (active)

Q: For COc1ccc2c(c1)c(CCN1CCOCC1)c(C)n2C(=O)c1cccc(Cl)c1Cl, which inhibition is on record?
A: -15.7% (inactive)

Q: Which inhibition does the source give for C[C@@H]1O[C@@H](O[C@H]2C[C@@H](O)[C@]3(CO)[C@@H]4C(CC[C@]3(O)C2)[C@@]2(O)CC[C@H](C3COC(=O)C3)[C@@]2(C)C[C@H]4O)[C@H](O)[C@H](O)[C@H]1O (some centres undefined) here?
A: 24.8% (active)

Q: How did the inhibition turn out when Cc1o[nH]c(=O)c1CC(N)C(=O)O (centres undefined) was run?
A: 11.9% (active)

Q: Which inhibition does the source give for NCCc1c[nH]c2ccc(C(N)=O)cc12 here?
A: 26.8% (active)

Q: With COc1cc(C(O)CN)ccc1O (centres undefined) as the molecule, how does the inhibition read?
A: 20.7% (active)

Q: With O=C(O)c1cc[c]([Hg][Cl])cc1 as the molecule, how does the inhibition read?
A: 1% (active)

Q: Which inhibition does the source give for CN1C[C@H](CNC(=O)OCc2ccccc2)C[C@@H]2c3cccc4c3c(cn4C)C[C@H]21 here?
A: 6.1% [setting not given] (active)

Q: Which inhibition does the source give for CCNC(=O)[C@H]1O[C@@H](n2cnc3c(N)ncnc32)C(O)[C@H]1O (some centres undefined) here?
A: 1.2% (active)

Q: NNC(N)=O was tested. Which inhibition did it give?
A: 13% (active)

Q: CN1CCc2cc(O)cc3c2[C@H]1Cc1ccc(O)c(O)c1-3 was tested. Which inhibition did it give?
A: 94% (active)

Q: With O=C(N[C@H]1CN2CCC1CC2)c1ccc(Cl)cc1 as the molecule, how does the inhibition read?
A: 8.6% (active)

Q: For CC(C)c1cccc(C(C)C)c1O, which inhibition is on record?
A: 16.7% (active)

Q: How did the inhibition turn out when Cc1cc([C@@H]2CCCN2C)on1 was run?
A: 9.3% (active)

Q: Which inhibition does the source give for CC(C)(O)[C@@H]1[C@H]2OC(=O)[C@@H]1[C@]1(O)C[C@H]3O[C@]34C(=O)O[C@H]2[C@]14C (tested in a mixture with another compound) here?
A: 14.8% (active)

Q: For C=C(C)[C@H]1CN[C@H](C(=O)O)[C@H]1CC(=O)O, which inhibition is on record?
A: 5.8% (active)

Q: With NCc1cc(=O)[nH]o1 as the molecule, how does the inhibition read?
A: 10.1% (active)

Q: For CCCN1CCC[C@H](c2cccc(O)c2)C1, which inhibition is on record?
A: 10.7% (active)

Q: With NC(Cc1ccc(N(CCCl)CCCl)cc1)C(=O)O (centres undefined) as the molecule, how does the inhibition read?
A: 85.8% (active)

Q: CC(=O)NCCc1c[nH]c2ccccc12 was tested. Which inhibition did it give?
A: 35.3% [setting not given] (active)

Q: How did the inhibition turn out when C[C@@H](N)Cc1cnc[nH]1 was run?
A: 21.1% (active)

Q: How did the inhibition turn out when C[C@H]1C2Cc3ccc(O)cc3C1(C)CCN2CC1CC1 (some centres undefined) was run?
A: 26.8% [setting not given] (active)

Q: For CC(C)N(CCC(C(N)=O)(c1ccccc1)c1ccccn1)C(C)C (centres undefined), which inhibition is on record?
A: 39.4% [setting not given] (active)

Q: How did the inhibition turn out when O=C(O)CCCc1ccc(N(CCCl)CCCl)cc1 was run?
A: 18% [setting not given] (active)

Q: For NC(Cc1cc(O)c(O)cc1O)C(=O)O (centres undefined), which inhibition is on record?
A: 30.1% (active)

Q: CC(=O)c1c(O)c(C)c(O)c(Cc2c(O)c3c(c(C(=O)/C=C/c4ccccc4)c2O)OC(C)(C)C=C3)c1O was tested. Which inhibition did it give?
A: 59.1% (active)

Q: NC(CCCCCP(=O)(O)O)C(=O)O (centres undefined) was tested. Which inhibition did it give?
A: -4.7% (inactive)

Q: Oc1ccc2c3c1O[C@H]1c4oc5ccccc5c4C[C@@]4(O)C(C2)N(CC2CC2)CCC314 (some centres undefined) was tested. Which inhibition did it give?
A: 18.4% [setting not given] (active)
